GPR151 activ: activators of human GPR151; Q8TDV0; PathHunter beta-arrestin GPR151 cells, luminescence; activation, % at 11.2 µM; 1% of 650,000 active; AID 1508602; in the data active = activation above about 4.9%;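 also: 0% = median of compound wells and 100% = cells with positive control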
MITF inh: human MITF inhibition, primary screen | O75030 | AlphaScreen MITF homodimerization, bead proximity signal | inhibition, % at 2.6 µM | 0.91% of 650,000 active | AID 1259374; in the data active = inhibition above about 50%;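 also: 0% = vehicle wells with protein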
Target sequence (O75030 whole entry, looked up): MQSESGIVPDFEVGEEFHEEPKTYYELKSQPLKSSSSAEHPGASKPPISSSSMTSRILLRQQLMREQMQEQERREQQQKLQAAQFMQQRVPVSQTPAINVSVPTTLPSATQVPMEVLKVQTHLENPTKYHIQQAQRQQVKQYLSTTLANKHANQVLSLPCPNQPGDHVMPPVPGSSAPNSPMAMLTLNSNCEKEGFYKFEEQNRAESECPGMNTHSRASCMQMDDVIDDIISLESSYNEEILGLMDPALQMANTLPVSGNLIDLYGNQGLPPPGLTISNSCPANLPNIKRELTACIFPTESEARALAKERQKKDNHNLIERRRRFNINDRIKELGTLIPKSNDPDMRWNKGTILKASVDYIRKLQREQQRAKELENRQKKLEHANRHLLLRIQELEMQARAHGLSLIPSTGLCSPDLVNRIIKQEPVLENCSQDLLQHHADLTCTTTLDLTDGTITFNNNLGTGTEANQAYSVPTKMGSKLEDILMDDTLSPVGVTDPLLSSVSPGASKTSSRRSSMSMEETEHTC
FBW7 act: human FBW7 E3 ligase activation, primary screen; Q969H0; AlphaScreen FBW7–phospho-cyclin E peptide binding, activator screen; normalized activity (activation), % at 26.1 µM; 0.13% of 650,000 active; AID 1259310; in the data active = normalized activity above about 1.9%;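 also: purified mutant Fbw7 with reduced substrate affinity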
TEAD-YAP block: TEAD-YAP interaction inhibition; HEK-TIYL cells, TEAD-Gal4/YAP UAS-luciferase luminescence; inhibition, % at 9.12 µM; 1.4% of 640,000 active; in the data active = inhibition above about 32%;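 also: 0% = median of test compound wells and 100% = reference inhibitor wells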
GPR151 confirm: confirmation of human GPR151 activators; shares compounds with GPR151 activ; GPR151 PathHunter beta-arrestin cells, luminescence, 90 min; % of EA-reagent control over plate median; activation, % at 11.2 µM; 6,700 tested, under 10 active; AID 1508609;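 active = mean percent activation across replicates above the confirmation screen cutoff of 4.91%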
GPR119 counter: activates human GPR119 in a GPR151 counter-screen. shares compounds with GPR151 activ. GPR119 PathHunter beta-arrestin cells, luminescence, 90 min; 0 = compound-well median, 100 = enzyme-acceptor control. activation, % at 11.2 µM. 0.3% of 6,700 active. AID 1508611;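 active = mean percent activation in the counterscreen above 29.09%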;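 also: counterscreen on off-target GPR119 to flag nonselective hits from the GPR151 activator screen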
Numbers without * were called inactive; nt = no result shown; ! = repeats disagree. An excerpt weighted towards active compounds, which were near 3.5% of everything screened.

SMILES | GPR151 activ | MITF inh | FBW7 act | TEAD-YAP block | GPR151 confirm | GPR119 counter
O=C(NCCCNCCCNC(=O)/C(=N/O)c1ccccc1)/C(=N/O)c1ccccc1 | 5.4* | 10 | 0 | -6 | 0 | 4
COc1ccccc1/C=C/C(=O)OCC(=O)NC(=O)NC12CC3CC(CC(C3)C1)C2 | 5.5* | 16 | 0 | 1 | 1 | 4
COc1cc(Br)cc(/C=N/NC(=O)CNc2ccccc2C)c1O | 5.9* | 14 | -1 | 25 | 1 | -1
COc1ccc2c(c1)CC(c1nc3cc(-c4ccncc4)ccc3c(=O)[nH]1)CO2 (configuration not stated) | 1 | 19 | 0 | -2 | nt | nt
c1ccc(SCc2nnc3n2CCCCC3)cc1 | 5.0* | -13 | 0 | -6 | 0 | -2
CC(C)Cc1nnc(-c2cc3ccccc3n2CC(=O)N2CCc3ccccc32)o1 | 5.0* | 6 | 0 | 2 | -1 | -12
CCCC(=O)n1nc(NCc2ccccc2)nc1NCc1ccccc1 | 6.9* | 11 | 0 | -9 | 0 | -6
COC(=O)CN1C(=O)S/C(=C/c2ccc(OCC(=O)O)cc2)C1=O | 9.8* | 13 | 0 | 8 | 1 | 5
COC(=O)C1=C(C)N(C)C(=O)NC1c1ccc(C(=O)OC)cc1 (configuration not stated) | 1 | 15 | 0 | 2 | nt | nt
Fc1ccc(CN2CCN(C3CCN(Cc4ccccc4)CC3)CC2)cc1 | 0 | 14 | 0 | 9 | nt | nt
CCc1cc(=O)n2[nH]c(CC)c(-c3ccc(OC)cc3)c2n1 | -1 | 4 | 0 | -2 | nt | nt
CC1CCCN(C(=O)C2CCN(Cc3ccccn3)CC2)C1 (configuration not stated) | 3 | 18 | 0 | 4 | nt | nt
O=C(CC1S/C(=N/N=C2\CSC(=O)N2)NC1=O)Nc1ccc(Cl)cc1 (configuration not stated) | 1 | 49 | 0 | 5 | nt | nt
COCCNS(=O)(=O)c1ccc(OC)c(I)c1 | 9.4* | -10 | 0 | 3 | 1 | 9
Cc1ccc(C(=O)NCC(=O)OCC(=O)c2ccccc2)cc1 | 0 | -15 | 0 | 5 | nt | nt
Cc1c(Cl)cccc1N1CC(c2nc3ccccc3[nH]2)CC1=O (configuration not stated) | 5.6* | -2 | 0 | 8 | 0 | 3
O=C(c1csc(-n2cccc2)n1)N1CCN(c2ccccc2O)CC1 | -1 | 3 | 0 | 2 | nt | nt
O=S(=O)(c1cccc(-c2nnc(SCCOc3ccccc3)o2)c1)N1CCOCC1 | 6.5* | 10 | 0 | 1 | 0 | 9
CCOc1cccc(CN2CCCCCC2)c1O | 0 | 10 | 0 | -1 | nt | nt
CC1(C)Cc2c(sc3nc(-c4cc5ccccc5o4)n(N)c(=O)c23)CO1 | 6.4* | 2 | 0 | -12 | 0 | -2
CC(=O)c1ccc(NC(=O)c2cnn3c(C(F)(F)F)cc(-c4ccco4)nc23)cc1 | 6.8* | 17 | 0 | 6 | 0 | -9
COc1cccc(C(=O)COC(=O)c2cccc(NC(=O)c3ccccc3)c2)c1 | 6.1* | -3 | 0 | -4 | 0 | -7
CC1=C(C(=O)OC2CCCCCCC2)C(c2ccc(F)cc2)NC(=O)N1 (configuration not stated) | 0 | 8 | 0 | 3 | nt | nt
CCOC(=O)COC1=C(c2ccccc2)C(=O)c2ccccc2C1=O | -1 | 17 | 0 | 12 | nt | nt
CCOC(=O)C1=C(C)NC2=C(C(=O)c3ccccc32)C1c1ccc(OC)c(OC)c1OC (configuration not stated) | 0 | 7 | 0 | -8 | nt | nt
SMILES | GPR151 activ | MITF inh | FBW7 act | TEAD-YAP block | GPR151 confirm | GPR119 counter
CC(NS(=O)(=O)c1ccc(OCC(=O)Nc2cccc(Cl)c2)cc1)c1ccccc1 (configuration not stated) | 0 | -8 | 0 | -5 | nt | nt
O=S(=O)(c1ccc2ccccc2c1)N1CCN(Cc2ccccc2)CC1 | 2 | 21 | 0 | 4 | nt | nt
COc1ccccc1NC(=S)c1ccccn1 | 1 | 18 | 0 | -38 | nt | nt
Cc1nc2ccc(N/C=C3\C(=O)C(C)(C)Oc4ccc5ccc(=O)oc5c43)cc2s1 | 5.8* | 2 | 0 | -10 | 1 | 5
COc1ccccc1OCCn1cc(/C=C(\C#N)C(=O)NC2CC2)c2ccccc21 | 5.6* | 5 | 0 | 13 | 0 | -7
COc1ccccc1CC(=O)Nc1nc2ccccc2[nH]1 | -1 | 7 | 0 | -15 | nt | nt
CC1CCN(C(=O)CSc2nc3[nH]ncc3c(=O)[nH]2)CC1 | 7.7* | 0 | 0 | -5 | 1 | 10
O=C(Nc1cc2c(s1)CCCC2)c1ccc(F)cc1 | -4 | 3 | 0 | 6 | nt | nt
COc1ccc(Cl)cc1C(=O)NCCn1ccc2ccccc21 | 0 | 1 | 0 | -9 | nt | nt
CC1(C)CC(=O)c2cc(C(=O)Nc3ccc(F)cc3)c(=O)n(-c3ccccc3)c2C1 | 0 | -10 | 0 | -10 | nt | nt
CCSc1nc2sccn2c(=O)c1C(=O)NCc1cccnc1 | 0 | 15 | 0 | 1 | nt | nt
COCCNC(=O)c1ccc2c(=O)n(Cc3ccco3)c(SCC(=O)N3CCCCCC3)nc2c1 | -1 | 0 | 0 | 22 | nt | nt
COc1ccc(C(=O)Nc2ccc3c(c2)OCCO3)cc1Cl | 0 | 9 | 0 | -70 | nt | nt
O=c1cc(-c2ccccc2[N+](=O)[O-])nc(-c2ccco2)o1 | 7.3* | -4 | 0 | -1 | 0 | -2
CN1CC(=O)N(CCCC(=O)OCc2ccc(C#N)cc2)C1=O | 7.7* | -1 | 0 | -2 | 1 | 7
CN(C)C(=O)C(=O)c1c[nH]c2ccc(Nc3cc(Nc4ccccn4)c(C(F)(F)F)cn3)cc12 | 2 | 12 | 0 | -5 | nt | nt
COc1cc(C(=O)Nc2ccc([N+](=O)[O-])cc2)cc(Br)c1OC | 5.6* | 6 | 1 | 7 | 0 | 2
C=C(C)CN1C(=O)NC(CC)(C2CCN(Cc3cccc4ncccc34)CC2)C1=O (configuration not stated) | -1 | 1 | 0 | 15 | nt | nt
CCc1cc(=O)n(CC(=O)NCC2CCCO2)c(-n2nc(C)cc2C)n1 (configuration not stated) | 0 | 7 | 0 | -1 | nt | nt
CC(=O)NNc1cccc(Cl)c1 | 6.1* | -10 | 0 | 4 | 0 | -3
CCOc1cc(C)c(C(C)C)cc1S(=O)(=O)NC1CC(C)(C)NC(C)(C)C1 | 7.9* | -4 | 0 | -4 | 0 | 2
CCOc1ccc(NC(=O)CSc2cn(Cc3cccc(F)c3)c3ccccc23)cc1 | 18* | 11 | 0 | -5 | 0 | 4
O=C(Nc1cccc(-c2nc3ccccc3o2)c1)c1cc(=O)c2ccccc2o1 | 0 | -2 | 0 | -1 | nt | nt
O=C(CSCc1ccc(Cl)cc1)NCCSCc1ccco1 | 7.8* | 5 | 0 | -3 | -1 | -16
Cc1ccc(NC(=O)CSC2=NC(=O)C(Cc3ccccc3)C(=O)N2)cc1 (configuration not stated) | 11* | -7 | 0 | 17 | 0 | -9

Screens: PubChem BioAssay, The Scripps Research Institute Molecular Screening Center
